We go through eleven molecules from PubChem BioAssay (Tox21).

A number with no mark means an inactive call. Records with an inconclusive call do not appear. Active and inactive are the calls of the source. Unless noted, calls come from the whole dose curve; as a rule, active = well fitted curve in the direction sought with a large enough effect in the repeat runs; inconclusive = weak or mixed curves; inactive = no such curve, though single readings can be large; an effect the other way counts as inactive or inconclusive.

Test [1] has as its target Thyrotropin-releasing hormone receptor (Homo sapiens) (UniProt P34981). The test can be described thus: qHTS assay to identify small molecule agonists of the thyrotropin-releasing hormone receptor (TRHR) signaling pathway (AID 1346891; calls by dose curve;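 note: HEK293 cells expressing TRHR with calcium dye readout; series mostly up to about 58 µM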). The gist of the method:
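Compounds were tested as agonists at 15 concentrations, in triplicate, on TRHR-Hek293 cells; calcium-sensitive dye fluorescence was recorded for 3 min following addition.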

Test [2] is described as follows: Caspase-3/7 induction in HepG2 cells by small molecules, qHTS assay (AID 1346978). Note: nearly all actives have a fitted effect of over 15% in size. Note: potency is the fitted concentration of half-maximal effect. The gist of the method: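 Wild-type HepG2 cells (2,000/well) were settled 5 h at 37 C, 5% CO2, then exposed to compounds in DMSO for 17 h. Caspase-3/7 activity was read by luminescence 30 min after adding Caspase-Glo 3/7 reagent at room temperature.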
In general terms: In qHTS, concentration-response curves come from the screen itself.

Test [3] in a line: Caspase-3/7 induction in CHO-K1 cells by small molecules, qHTS cell viability counter screen (AID 1346979). Note: nearly all actives have a fitted effect of over 35% in size. Note: potency is the fitted concentration of half-maximal effect. The gist of the method: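 Viability readout by fluorescence (CellTiter-Fluor) on wild-type CHO-K1 cells exposed for 16hr at 37C and 5% CO2 to compounds delivered in DMSO; reagent incubated 1hr before reading.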
A short description of test [4]: Caspase-3/7 induction in CHO-K1 cells by small molecules, qHTS assay (AID 1346980). Note: nearly all actives have a fitted effect of over 15% in size. The gist of the method: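 Wild-type cells were seeded at 1,500 per well and settled 5 hr at 37 C, 5% CO2, then exposed to DMSO-dissolved compounds for 17 hr. Caspase-Glo 3/7 reagent was added, and luminescence was read after 30min at room temperature.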
A short description of test [5]: Caspase-3/7 induction in HepG2 cells by small molecules, qHTS cell viability counter screen (AID 1346981). For activity change, negative = cytotoxicity: series mostly up to about 92 µM. Note: nearly all actives have a fitted effect of over 30% in size. Note: potency is the fitted concentration of half-maximal effect. The method, boiled down: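 Viability determined by CellTiter-Fluor fluorescence in HepG2 wells also used for the luminescent Caspase-Glo 3/7 read. Compounds were present for 16 hr at 37 C, 5% CO2 before reagent addition.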
Test [6] addresses Voltage-gated inwardly rectifying potassium channel KCNH2 (Homo sapiens) (UniProt Q12809). The test can be described thus: Human Ether-a-go-go-Related Gene (hERG) channel small molecule antagonists: fluorescence cell-based qHTS assay (AID 1671200).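 Note: hERG-expressing U2OS cells given a thallium stimulus after FluxOR II dye loading; series mostly up to about 77 µM; nearly all actives have a fitted effect of over 50% in size.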 The gist of the method:
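Thallium served as the potassium surrogate; its influx into dye-loaded U2OS cells carrying the channel was measured by fluorescence over 2 min.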
(Block of hERG is tested as a sign of cardiac risk.)

The nature of test [7]: Human pregnane X receptor (PXR) small molecule agonists, qHTS cell viability counter screen (AID 1346977). Note: nearly all actives have a fitted effect of over 50% in size. The method, boiled down:
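Viability counter screen: CellTiter-Fluor signal in PXR-Luc HepG2 cells, 24hr compound exposure, 37C, 5% CO2.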

Test [8] addresses Nuclear receptor subfamily 1 group I member 2 (Homo sapiens) (UniProt O75469). Nature of the test: Human pregnane X receptor (PXR) small molecule agonists, qHTS assay (AID 1346982). Note: nearly all actives have a fitted effect of over 35% in size. Note: potency is the fitted concentration of half-maximal effect. The gist of the method: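 Compound-induced hPXR transactivation of a CYP3A4 luciferase reporter was scored in HepG2 PXR-Luc cells over 24 hr at 37 C, 5% CO2, by luminescence.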
Test [9] has as its target Cytochrome P450 2C19 (Homo sapiens) (UniProt P33261). Nature of the test: Cytochrome P450 Family 2 Subfamily C Member 19 (CYP2C19) small molecule antagonists: luciferase reporter qHTS assay (AID 1671197). For activity change, negative = inhibition: series mostly up to about 120 µM. Note: nearly all actives have a fitted effect of over 65% in size. Note: potency is the fitted concentration of half-maximal effect. The gist of the method: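 P450-Glo CYP2C19 system: enzyme-substrate mix with compound 10 min at room temperature, then NADPH regeneration solution, 1 h at 37C. Proluciferin-to-luciferin conversion detected by luminescence after 20 min with detection reagent; ketoconazole as positive control.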
A general note: Reporter assays use an easily measured gene product as a stand-in for the process of interest.

The target in test [10] is Cytochrome P450 2C9 (Homo sapiens) (UniProt P11712). Nature of the test: Cytochrome P450 Family 2 Subfamily C Member 9 (CYP2C9) small molecule antagonists: luciferase reporter qHTS assay (AID 1671198). For activity change, negative = inhibition: series mostly up to about 120 µM. Note: nearly all actives have a fitted effect of over 50% in size. Note: potency is the fitted concentration of half-maximal effect. The gist of the method:
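CYP2C9 activity was measured with a P450-Glo proluciferin substrate. Enzyme–substrate mix was held with compound for 10 min at room temperature, then NADPH regeneration solution was added for 1 h at 37C. Luciferin product was read as luminescence.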

Test [11] deals with Cytochrome P450 1A2 (Homo sapiens) (UniProt P05177). The test can be described thus: Cytochrome P450 Family 1 Subfamily A Member 2 (CYP1A2) small molecule antagonists: luciferase reporter qHTS assay (AID 1671199). For activity change, negative = inhibition: series mostly up to about 120 µM. Note: nearly all actives have a fitted effect of over 50% in size. Note: potency is the fitted concentration of half-maximal effect. The method, boiled down:
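Enzymatic CYP1A2 assay, human, luminescent: 10 min compound–enzyme–substrate preincubation, 1 h NADPH-dependent turnover, 20 min detection step, room temperature throughout. Reduced light indicates lower CYP1A2 activity.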

Test [12] deals with Cytochrome P450 3A4 (Homo sapiens) (UniProt P08684). The test can be described thus: Cytochrome P450 Family 3 Subfamily A Member 4 (CYP3A4) small molecule antagonists: luciferase reporter qHTS assay (AID 1671201). For activity change, negative = inhibition: series mostly up to about 120 µM. Note: nearly all actives have a fitted effect of over 50% in size. Note: potency is the fitted concentration of half-maximal effect. The gist of the method:
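Relative luminescence units after 20 min with luciferin detection reagent served as read-out. Beforehand, CYP3A4 turned over a proluciferin substrate for 1 h at room temperature with NADPH regeneration, following 10 min compound preincubation.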

The target of test [13] is Cytochrome P450 2D6 (Homo sapiens) (UniProt P10635). Nature of the test: Cytochrome P450 Family 2 Subfamily D Member 6 (CYP2D6) small molecule antagonists: luciferase reporter qHTS assay (AID 1671196). For activity change, negative = inhibition: series mostly up to about 120 µM. Note: nearly all actives have a fitted effect of over 50% in size. Note: potency is the fitted concentration of half-maximal effect. The method, boiled down:
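Each well received CYP2D6 with its proluciferin substrate and chemical, sat 10 min, then got NADPH regeneration solution for 1 h at room temperature. Luminescence in RLU served as the activity measure.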

Test [14] deals with Nuclear receptor subfamily 1 group I member 2 (Rattus norvegicus) (UniProt Q9R1A7). The test can be described thus: Rat pregnane X receptor (rPXR) activation by small molecules, qHTS assay (AID 1346983). Note: nearly all actives have a fitted effect of over 20% in size. Note: potency is the fitted concentration of half-maximal effect. To be noted: rPXR luciferase reporter cells, One-Glo luminescence, 24 h; max activation: active compounds read high. The method, boiled down: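 Cell-based rPXR luciferase reporter assay, 2,000 cells per well, rested 5hr at 37 C before compound addition in DMSO, then 24 hr at 37 C. One-Glo reagent was added and luminescence read after 30 min at room temperature.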
Chain of Nuclear receptor subfamily 1 group I member 2 (Rattus norvegicus) (Q9R1A7 whole entry, looked up): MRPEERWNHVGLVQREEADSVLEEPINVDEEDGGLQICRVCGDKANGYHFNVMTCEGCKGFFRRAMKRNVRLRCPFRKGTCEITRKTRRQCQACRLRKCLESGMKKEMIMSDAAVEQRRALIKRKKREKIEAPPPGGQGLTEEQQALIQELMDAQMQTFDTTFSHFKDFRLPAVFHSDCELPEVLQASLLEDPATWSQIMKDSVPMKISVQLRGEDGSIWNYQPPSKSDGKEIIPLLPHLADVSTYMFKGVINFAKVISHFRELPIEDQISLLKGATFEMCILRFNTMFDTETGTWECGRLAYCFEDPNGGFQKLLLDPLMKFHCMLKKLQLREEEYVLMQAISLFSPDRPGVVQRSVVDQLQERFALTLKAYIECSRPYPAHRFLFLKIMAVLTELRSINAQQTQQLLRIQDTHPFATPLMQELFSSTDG

Test [15] addresses Nuclear receptor subfamily 1 group I member 2 (Homo sapiens) (UniProt O75469). The test can be described thus: CYP3A4 induction through human pregnane X receptor (PXR) by small molecules, qHTS assay (AID 1346984). Note: nearly all actives have a fitted effect of over 40% in size. The method, boiled down:
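Readings come from a luciferase reporter: DPX-2 cells, which are HepG2 cotransfected with PXR and a CYP3A4-promoter construct, were exposed to test compounds for 24 h at 37C before One-Glo detection.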

For test [16] the target is unchanged. Nature of the test: Human pregnane X receptor (PXR) activation by small molecules, qHTS assay (AID 1346985). Note: nearly all actives have a fitted effect of over 40% in size. Note: potency is the fitted concentration of half-maximal effect. The method, boiled down: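 DPX-2 cells (HepG2 co-transfected with a PXR response element and a CYP3A4-promoter luciferase construct) were seeded at 2,000 per well, rested 5 hr at 37C, then exposed to DMSO-dissolved compounds for 24 hr. Activation was read as luciferase luminescence.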
% is set by controls: 0 for no effect and ±100 for the full control effect.

Chain of Cytochrome P450 3A4 (Homo sapiens) (P08684 whole entry, looked up): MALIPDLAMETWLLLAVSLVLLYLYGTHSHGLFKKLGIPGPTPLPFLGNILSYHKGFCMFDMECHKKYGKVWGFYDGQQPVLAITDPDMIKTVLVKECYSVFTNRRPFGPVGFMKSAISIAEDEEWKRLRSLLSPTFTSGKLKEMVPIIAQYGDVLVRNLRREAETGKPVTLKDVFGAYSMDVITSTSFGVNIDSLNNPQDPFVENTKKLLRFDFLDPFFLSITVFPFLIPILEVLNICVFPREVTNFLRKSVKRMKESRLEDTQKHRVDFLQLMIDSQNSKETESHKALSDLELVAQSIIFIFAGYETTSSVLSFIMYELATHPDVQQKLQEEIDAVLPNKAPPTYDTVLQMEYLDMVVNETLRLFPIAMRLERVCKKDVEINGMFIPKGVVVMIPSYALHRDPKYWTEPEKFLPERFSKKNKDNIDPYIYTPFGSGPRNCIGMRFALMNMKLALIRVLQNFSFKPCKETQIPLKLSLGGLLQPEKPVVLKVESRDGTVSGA
Chain of Cytochrome P450 2C19 (Homo sapiens) (P33261 whole entry, looked up): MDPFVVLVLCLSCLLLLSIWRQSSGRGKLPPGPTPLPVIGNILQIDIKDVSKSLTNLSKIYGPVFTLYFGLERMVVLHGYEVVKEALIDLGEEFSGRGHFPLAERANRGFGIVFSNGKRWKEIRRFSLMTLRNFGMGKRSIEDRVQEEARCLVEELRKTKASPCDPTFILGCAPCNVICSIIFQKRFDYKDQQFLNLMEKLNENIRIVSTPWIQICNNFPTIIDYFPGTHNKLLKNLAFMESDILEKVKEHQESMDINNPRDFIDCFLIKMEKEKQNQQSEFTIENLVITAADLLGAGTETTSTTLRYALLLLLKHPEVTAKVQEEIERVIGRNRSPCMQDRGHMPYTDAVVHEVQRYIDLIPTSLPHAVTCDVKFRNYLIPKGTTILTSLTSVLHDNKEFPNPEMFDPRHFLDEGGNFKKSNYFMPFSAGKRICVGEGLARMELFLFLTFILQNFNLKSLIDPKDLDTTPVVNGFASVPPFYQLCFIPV
Chain of Thyrotropin-releasing hormone receptor (Homo sapiens) (P34981 whole entry, looked up): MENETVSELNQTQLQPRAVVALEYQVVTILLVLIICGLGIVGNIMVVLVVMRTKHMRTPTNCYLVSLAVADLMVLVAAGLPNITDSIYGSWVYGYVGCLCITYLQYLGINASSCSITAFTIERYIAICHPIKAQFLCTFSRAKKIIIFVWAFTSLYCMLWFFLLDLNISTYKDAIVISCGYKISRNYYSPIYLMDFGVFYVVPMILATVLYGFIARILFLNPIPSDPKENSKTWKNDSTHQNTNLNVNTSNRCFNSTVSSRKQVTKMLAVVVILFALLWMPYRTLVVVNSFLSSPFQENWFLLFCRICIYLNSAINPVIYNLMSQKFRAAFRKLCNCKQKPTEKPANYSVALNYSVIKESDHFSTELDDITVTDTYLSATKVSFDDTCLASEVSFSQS
Chain of Cytochrome P450 2D6 (Homo sapiens) (P10635 whole entry, looked up): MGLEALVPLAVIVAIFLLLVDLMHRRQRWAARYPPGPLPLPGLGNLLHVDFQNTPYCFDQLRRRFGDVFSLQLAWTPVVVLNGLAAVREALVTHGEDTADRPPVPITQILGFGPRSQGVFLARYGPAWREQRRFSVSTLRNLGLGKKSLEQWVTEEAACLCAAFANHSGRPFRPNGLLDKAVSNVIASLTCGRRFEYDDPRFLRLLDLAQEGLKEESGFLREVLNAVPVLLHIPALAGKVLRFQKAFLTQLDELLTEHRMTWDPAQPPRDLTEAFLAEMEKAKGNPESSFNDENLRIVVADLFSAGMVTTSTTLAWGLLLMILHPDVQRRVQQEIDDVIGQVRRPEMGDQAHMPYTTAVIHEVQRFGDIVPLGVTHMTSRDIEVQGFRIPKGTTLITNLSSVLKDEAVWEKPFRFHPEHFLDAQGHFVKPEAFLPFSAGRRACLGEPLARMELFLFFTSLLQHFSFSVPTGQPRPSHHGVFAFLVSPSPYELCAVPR
Chain of Cytochrome P450 2C9 (Homo sapiens) (P11712 whole entry, looked up): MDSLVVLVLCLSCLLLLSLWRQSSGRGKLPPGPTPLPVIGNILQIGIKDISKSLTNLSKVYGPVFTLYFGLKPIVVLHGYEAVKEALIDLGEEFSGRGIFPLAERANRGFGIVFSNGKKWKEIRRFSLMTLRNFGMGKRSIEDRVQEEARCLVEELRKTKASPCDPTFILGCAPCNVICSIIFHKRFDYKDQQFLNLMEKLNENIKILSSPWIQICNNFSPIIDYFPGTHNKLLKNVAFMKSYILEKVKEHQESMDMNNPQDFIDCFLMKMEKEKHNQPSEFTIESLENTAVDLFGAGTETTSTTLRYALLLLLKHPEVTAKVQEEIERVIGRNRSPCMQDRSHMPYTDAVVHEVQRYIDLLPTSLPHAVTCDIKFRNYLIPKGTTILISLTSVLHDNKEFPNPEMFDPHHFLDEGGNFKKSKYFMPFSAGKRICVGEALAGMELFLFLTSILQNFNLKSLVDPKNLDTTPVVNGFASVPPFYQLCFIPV
Chain of Cytochrome P450 1A2 (Homo sapiens) (P05177 whole entry, looked up): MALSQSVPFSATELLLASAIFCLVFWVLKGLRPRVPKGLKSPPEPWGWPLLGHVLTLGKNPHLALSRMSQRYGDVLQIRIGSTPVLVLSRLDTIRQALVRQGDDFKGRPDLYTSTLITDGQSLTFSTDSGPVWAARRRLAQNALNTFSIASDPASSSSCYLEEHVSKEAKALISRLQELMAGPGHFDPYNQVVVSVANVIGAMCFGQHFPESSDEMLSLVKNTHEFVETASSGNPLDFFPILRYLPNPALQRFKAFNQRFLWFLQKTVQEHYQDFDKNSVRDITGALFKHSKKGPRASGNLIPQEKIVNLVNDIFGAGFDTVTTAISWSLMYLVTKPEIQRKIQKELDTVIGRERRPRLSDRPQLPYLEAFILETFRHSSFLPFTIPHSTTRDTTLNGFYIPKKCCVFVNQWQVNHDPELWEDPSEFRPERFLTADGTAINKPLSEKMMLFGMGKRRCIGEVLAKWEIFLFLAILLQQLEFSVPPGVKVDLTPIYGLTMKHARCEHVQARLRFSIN
Chain of Voltage-gated inwardly rectifying potassium channel KCNH2 (Homo sapiens) (Q12809 whole entry, looked up): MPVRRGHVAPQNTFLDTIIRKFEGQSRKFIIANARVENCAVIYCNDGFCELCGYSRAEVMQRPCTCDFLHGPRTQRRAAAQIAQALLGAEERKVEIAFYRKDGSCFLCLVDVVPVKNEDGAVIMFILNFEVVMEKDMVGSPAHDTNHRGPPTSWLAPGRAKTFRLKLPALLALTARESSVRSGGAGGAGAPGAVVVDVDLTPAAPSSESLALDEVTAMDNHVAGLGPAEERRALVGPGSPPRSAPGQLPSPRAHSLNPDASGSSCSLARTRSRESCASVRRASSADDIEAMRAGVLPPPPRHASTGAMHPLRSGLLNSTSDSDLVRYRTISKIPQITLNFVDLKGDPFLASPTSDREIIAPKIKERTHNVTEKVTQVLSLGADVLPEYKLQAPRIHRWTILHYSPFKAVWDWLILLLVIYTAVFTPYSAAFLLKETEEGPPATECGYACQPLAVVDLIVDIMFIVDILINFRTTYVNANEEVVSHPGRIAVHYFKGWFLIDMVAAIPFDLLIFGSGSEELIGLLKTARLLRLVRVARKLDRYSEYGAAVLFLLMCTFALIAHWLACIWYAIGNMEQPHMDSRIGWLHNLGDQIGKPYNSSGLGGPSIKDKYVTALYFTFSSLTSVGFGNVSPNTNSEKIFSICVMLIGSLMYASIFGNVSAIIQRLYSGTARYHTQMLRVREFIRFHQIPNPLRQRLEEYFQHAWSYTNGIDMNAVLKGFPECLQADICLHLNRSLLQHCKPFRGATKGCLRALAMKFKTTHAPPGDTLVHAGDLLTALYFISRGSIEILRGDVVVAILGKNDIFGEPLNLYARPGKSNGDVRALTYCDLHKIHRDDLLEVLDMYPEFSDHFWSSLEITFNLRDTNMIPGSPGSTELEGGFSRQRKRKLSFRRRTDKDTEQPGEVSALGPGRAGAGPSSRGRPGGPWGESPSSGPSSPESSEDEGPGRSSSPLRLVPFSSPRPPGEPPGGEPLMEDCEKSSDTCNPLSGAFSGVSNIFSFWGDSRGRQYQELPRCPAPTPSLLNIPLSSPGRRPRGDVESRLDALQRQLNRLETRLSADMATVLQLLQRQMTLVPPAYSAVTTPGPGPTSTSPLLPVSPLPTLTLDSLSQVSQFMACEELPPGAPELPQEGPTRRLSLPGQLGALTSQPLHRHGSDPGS
Chain of Nuclear receptor subfamily 1 group I member 2 (Homo sapiens) (O75469 whole entry, looked up): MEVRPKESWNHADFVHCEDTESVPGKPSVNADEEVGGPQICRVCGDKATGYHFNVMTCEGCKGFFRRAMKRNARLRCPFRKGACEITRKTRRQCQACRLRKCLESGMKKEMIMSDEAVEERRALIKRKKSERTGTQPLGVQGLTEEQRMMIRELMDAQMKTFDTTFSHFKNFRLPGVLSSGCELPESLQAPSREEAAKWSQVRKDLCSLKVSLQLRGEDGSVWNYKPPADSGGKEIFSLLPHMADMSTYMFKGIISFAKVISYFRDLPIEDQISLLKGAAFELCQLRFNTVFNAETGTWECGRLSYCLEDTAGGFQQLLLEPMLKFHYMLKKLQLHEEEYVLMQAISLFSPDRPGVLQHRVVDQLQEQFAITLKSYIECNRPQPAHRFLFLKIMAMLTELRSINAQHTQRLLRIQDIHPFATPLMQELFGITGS

In the case of `COCCOC`, the Potency entry in [1], in test [2] and in [6] was “inactive” throughout. Also, the figures for the Potency in test [3] and in test [5] were 14.6 µM (active) and 13 µM (active), respectively. In addition, the result in [4] was inactive.

With `CNC(=S)NC`, the Potency result in test [1], in test [7], in test [2], in [5], in test [8] and in [9] was “inactive” in each case. In addition, the Potency entry in test [10], in test [6] and in test [12] was “inactive” each time. In addition, in test [11], the Potency was 31.7 µM (active).

As for `CC(C)OCC1CO1` (stereo unspecified), the Potency result in test [1], in test [2], in [3], in test [5], in test [13] and in test [9] was “inactive” each time. The Potency result in test [10], in test [11] and in [6] was “inactive” in each case. In addition, the call in test [4] was inactive.

In the case of `CC(N)CN` (stereo unspecified), the Potency result in test [1], in [2], in test [3], in [5], in [11] and in test [6] was “inactive” throughout. For the same molecule, the outcome in test [4] was inactive.

As to `CC1=NN(c2ccc(C(=O)O)cc2)C(=O)C1`, the Potency result in test [1], in test [2], in [3], in test [5], in [10] and in [6] was “inactive” each time. For the same molecule, the Potency result in test [12] is “inactive”. In test [9], the Potency was 20 µM (active).

Turning to `O=C(CCCCCCC(=O)Nc1ccccc1)NO`, the Potency result in test [1], in [15], in [16], in [6] and in test [12] was “inactive” in each case. Besides, the Potency in test [2] is 4.22 µM (active); in [3], 13.3 µM (active); in [8] it was 7.5 µM (active); in test [9], 7.76 µM (active); in test [11] it was 12.9 µM (active). Also, the max activation in test [14] is -13.8%.

For `CCCCC(CC)C(=O)OCCOCCOCCOCCOC(=O)C(CC)CCCC` (stereo unspecified), the Potency result in [1], in [2], in test [3], in test [5] and in test [13] was “inactive” in each case. Further, in test [4], the molecule was classed as inactive. Also, the Potency in [9] is 22.4 µM (active); in test [10] it was 12.6 µM (active); in test [11], 31.7 µM (active); in [12], 12.6 µM (active).

As for `CC(=O)[C@H]1CC[C@H]2[C@@H]3C[C@H](C)C4=CC(=O)CC[C@]4(C)[C@H]3[C@@H](O)C[C@]12C`, the Potency result in test [1], in test [2], in test [5], in test [15], in test [16] and in [13] was “inactive” each time. Further, the Potency entry in test [11] and in test [6] was “inactive” throughout. For the same molecule, the molecule was classed as inactive in [4]. The Potency in [8] was 13.3 µM (active); in test [14] it was 2.51 µM (active).

Take `COc1cc2c(cc1OC)-c1cc(=Nc3c(C)cc(C)cc3C)n(C)c(=O)n1CC2`: the Potency result in test [1], in test [2] and in test [15] was “inactive” in each case. The Potency in test [3] was 29.8 µM (active); in test [8], 9.44 µM (active); in [16], 6.31 µM (active); in [13], 13.8 µM (active); in [10] it was 1.1 µM (active). The molecule was classed as inactive in [4].

As to `O=C(CS)OCCOC(=O)CS`, the Potency entry in test [1], in test [2], in test [3], in test [8], in test [13] and in test [9] was “inactive” in each case. The Potency entry in test [6] is “inactive”. Besides, the outcome in test [4] was inactive. In addition, the Potency in test [11] was 39.9 µM (active); in test [12] it was 28.3 µM (active).

Take `CCCCCCCCCCCCCCCCBr`: the activity change, negative = cytotoxicity is -1.37% [at 19 µM] in test [7], 4.02% [at 19 µM] in [3] and 4.64% [at 19 µM] in [5]. The caspase activation in test [2] is 2.76% [at 19 µM]. The caspase-3/7 activation in test [4] was -0.176% [at 19 µM]. For the same molecule, the activation in test [8] is -5.34% [at 19 µM]. In addition, the activity change, negative = inhibition in [13] is -8.89% [at 23.6 µM]; in test [9], 0.164% [at 23.6 µM]; in test [6] it was 1.22% [at 15.8 µM].
